Data published in PubChem BioAssay (NCI).
This is part of a sample that, as a whole, favours compounds with a hit. Of some 83,000 tested, about 20% had one in any assay.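 Single-dose data. Exposure time 48 hours. Values below 10 considered active.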 The source made the active and inactive calls.

Tests used:
Test in all cases: NCI-60 one-dose screen, 48 h (100 = growth as untreated, 0 = no growth, -100 = all killed)
Settings in all cases: 10 µM unless noted
SK-MEL-2 melanoma = tested on: SK-MEL-2 melanoma
SN12C renal = tested on: SN12C renal
UO-31 renal = tested on: UO-31 renal
TK-10 renal = tested on: TK-10 renal
ACHN renal = tested on: ACHN renal
CAKI-1 renal = tested on: CAKI-1 renal
A498 renal = tested on: A498 renal
CCRF-CEM leukemia = tested on: CCRF-CEM leukemia
MOLT-4 leukemia = tested on: MOLT-4 leukemia

Measured: growth

COc1cc(NC(C)CCCN)c2ncccc2c1Sc1ccc(Cl)cc1 (stereo unspecified)
inactive: SK-MEL-2 melanoma 102% | SN12C renal 64.9% | UO-31 renal 40.1% | TK-10 renal 78.6% | ACHN renal 74.8% | CAKI-1 renal 50.2% | A498 renal 55.9% | CCRF-CEM leukemia 44.7% | MOLT-4 leukemia 31.7%

COc1ccc2nc(C)cc(Nc3ccccc3O)c2c1
inactive: SK-MEL-2 melanoma 67.7% | TK-10 renal 21.2% | A498 renal 89.8% | CCRF-CEM leukemia 50.7% | MOLT-4 leukemia 87.7%
active: SN12C renal -22.9% | UO-31 renal -56.1% | ACHN renal -38.9% | CAKI-1 renal -0.0846%

CC1=C(C(=O)Nc2ccc(F)cc2)C(c2ccc(Cl)cc2)C2=C(CC(C)(C)CC2=O)N1 (stereo unspecified)
inactive: SK-MEL-2 melanoma 97.5% | SN12C renal 86.7% | UO-31 renal 64% | TK-10 renal 113% | ACHN renal 94.4% | CAKI-1 renal 72.7% | A498 renal 54.4% | CCRF-CEM leukemia 78.8% | MOLT-4 leukemia 73.1%

COc1ccc(-c2[nH]nc(N)c2-c2cc(OC)c(OC)c(OC)c2)cc1
active: CAKI-1 renal 5.73% | A498 renal -8.24% | CCRF-CEM leukemia -5.92% | MOLT-4 leukemia -2.96%
inactive: SK-MEL-2 melanoma 42.5% | SN12C renal 33% | UO-31 renal 20.4% | TK-10 renal 34.9% | ACHN renal 25.5%

Clc1ncnc2scc(C3COc4ccccc4O3)c12 (stereo unspecified)
inactive: SK-MEL-2 melanoma 107% | SN12C renal 86.6% | UO-31 renal 59.5% | TK-10 renal 110% | ACHN renal 96.2% | A498 renal 97% | CCRF-CEM leukemia 22.3% | MOLT-4 leukemia 74.7%
active: CAKI-1 renal -18.7%

CC1=C(C(=O)Nc2ccc(F)cc2)C(c2ccc(C)cc2)C2=C(CC(C)(C)CC2=O)N1 (stereo unspecified)
inactive: SK-MEL-2 melanoma 110% | SN12C renal 97% | UO-31 renal 63.2% | TK-10 renal 109% | ACHN renal 94.7% | CAKI-1 renal 69.6% | A498 renal 63.7% | CCRF-CEM leukemia 82.8% | MOLT-4 leukemia 85%

CC(COC(=O)c1ccccc1)N1CC2CCC(C1)O2 (stereo unspecified)
inactive: SK-MEL-2 melanoma 107% | SN12C renal 99.8% | UO-31 renal 86% | TK-10 renal 111% | ACHN renal 104% | CAKI-1 renal 96.5% | A498 renal 89.5% | CCRF-CEM leukemia 92.7% | MOLT-4 leukemia 100%

N#Cc1c(N)c(C(=O)c2ccc3c(c2)OCCO3)n2c1CCCC2
active: SK-MEL-2 melanoma 6.49% | CAKI-1 renal 4.26%
inactive: SN12C renal 42.7% | UO-31 renal 34.4% | TK-10 renal 39.9% | ACHN renal 39% | A498 renal 38.8% | CCRF-CEM leukemia 30.5% | MOLT-4 leukemia 12.3%

C/C(=N\OC(=O)Nc1ccccc1)c1ccccc1
inactive: SK-MEL-2 melanoma 111% | SN12C renal 94.8% | UO-31 renal 88.7% | TK-10 renal 115% | ACHN renal 106% | CAKI-1 renal 114% | A498 renal 39.4% | CCRF-CEM leukemia 99.1% | MOLT-4 leukemia 94%

CCOC(C)(c1ccc(Cl)cc1)C1CCNCC1 (stereo unspecified)
inactive: SK-MEL-2 melanoma 106% | SN12C renal 100% | UO-31 renal 80.6% | TK-10 renal 96.1% | ACHN renal 98.4% | CAKI-1 renal 100% | A498 renal 86.1% | CCRF-CEM leukemia 109% | MOLT-4 leukemia 81.7%

CN1CCN(Cc2ccc(NC(=O)c3cncc(C#Cc4ncc5cnccn45)c3)cc2C(F)(F)F)CC1
inactive: SN12C renal 54.5% | UO-31 renal 18.3% | TK-10 renal 81.4% | ACHN renal 30.7% | CAKI-1 renal 31.5% | A498 renal 65.2% | CCRF-CEM leukemia 41.9% | MOLT-4 leukemia 43.5%
active: SK-MEL-2 melanoma -12.9%

O=C(NCC(c1ccsc1)N1CCCCCC1)c1ccc(C(F)(F)F)cc1 (stereo unspecified)
inactive: SK-MEL-2 melanoma 94.3% | SN12C renal 96.8% | UO-31 renal 88.1% | TK-10 renal 94.5% | ACHN renal 103% | CAKI-1 renal 85% | A498 renal 89.4% | CCRF-CEM leukemia 96.2% | MOLT-4 leukemia 78.2%

Clc1cc(Br)ccc1-c1ccc(CNCC2CCNCC2)o1
inactive: SK-MEL-2 melanoma 76.8% | SN12C renal 86.3% | TK-10 renal 32.2% | CAKI-1 renal 68.6% | A498 renal 81.8% | CCRF-CEM leukemia 24% | MOLT-4 leukemia 55.6%
active: UO-31 renal -58.5% | ACHN renal 3.97%

Cc1cc(C)cc(Nc2cc(C)nc3nc(C(F)(F)F)nn23)c1
inactive: SK-MEL-2 melanoma 22.6% | SN12C renal 31.9% | TK-10 renal 46.1% | ACHN renal 28.6% | CAKI-1 renal 12.4% | A498 renal 67% | CCRF-CEM leukemia 16.9% | MOLT-4 leukemia 18.4%
active: UO-31 renal 2.04%

COc1ccc(-c2nc3ccc(Cc4ccc5nc(-c6ccc(OC)cc6)[nH]c5c4)cc3[nH]2)cc1
inactive: SK-MEL-2 melanoma 41.2% | SN12C renal 42.4% | UO-31 renal 89.3% | TK-10 renal 75.1% | ACHN renal 85.4% | CAKI-1 renal 56.3% | A498 renal 102% | CCRF-CEM leukemia 13.4% | MOLT-4 leukemia 43.7%

O=NN(CC(=O)NNc1ccccc1)CC(=O)NNc1ccccc1
inactive: SK-MEL-2 melanoma 77.7% | SN12C renal 87% | UO-31 renal 22% | TK-10 renal 84.3% | ACHN renal 46.4% | CAKI-1 renal 36% | A498 renal 107% | CCRF-CEM leukemia 30.7% | MOLT-4 leukemia 42.2%

COc1ccc(/C=c2\c(=O)n(-c3ccccc3)c3nn4c(=O)c(=O)[nH]nc4n23)cc1
inactive: SK-MEL-2 melanoma 109% | SN12C renal 108% | UO-31 renal 83% | TK-10 renal 133% | ACHN renal 114% | CAKI-1 renal 90.4% | A498 renal 118% | CCRF-CEM leukemia 106% | MOLT-4 leukemia 110%

CCOC(=O)Nc1ccc2nc(-c3cscn3)[nH]c2c1
inactive: SK-MEL-2 melanoma 32.4% | SN12C renal 51.1% | UO-31 renal 50.9% | TK-10 renal 63.2% | ACHN renal 73.9% | CAKI-1 renal 39.3% | A498 renal 41.8% | CCRF-CEM leukemia 70.8% | MOLT-4 leukemia 49.9%

N#CC1=C(N)Oc2nc[nH]c(=O)c2C1c1cccs1 (stereo unspecified)
inactive: SK-MEL-2 melanoma 113% | SN12C renal 105% | UO-31 renal 97.1% | TK-10 renal 105% | ACHN renal 101% | CAKI-1 renal 94.9% | A498 renal 107% | CCRF-CEM leukemia 95% | MOLT-4 leukemia 94.3%

Cc1ccc(CSCc2ccc(C(=O)NC3CC3)o2)cc1
inactive: SK-MEL-2 melanoma 75.6% | SN12C renal 83.2% | UO-31 renal 74.7% | TK-10 renal 90.6% | ACHN renal 63.1% | CAKI-1 renal 64.5% | A498 renal 53.3% | CCRF-CEM leukemia 62.1% | MOLT-4 leukemia 62.6%

NCCCOc1cc2ccccc2cc1C(=O)NCCCOc1cc2ccccc2cc1C(=O)Nc1ccc(Cl)cc1O
active: SK-MEL-2 melanoma -73.8% | SN12C renal -78.5% | UO-31 renal -95.4% | TK-10 renal -95.5% | ACHN renal -95.9% | CAKI-1 renal -89.9% | A498 renal -38.7% | CCRF-CEM leukemia -16.3% | MOLT-4 leukemia -20.6%

COc1cc2c(cc1OC)C(=O)C(Br)CC2 (stereo unspecified)
inactive: SK-MEL-2 melanoma 81.6% | SN12C renal 44.4% | UO-31 renal 39.4% | TK-10 renal 53.7% | ACHN renal 42.1% | CAKI-1 renal 10.4% | A498 renal 73.6% | MOLT-4 leukemia 13.3%
active: CCRF-CEM leukemia 3.35%

COc1cccc(NC(=O)[C@H](C(C)C)n2c(=O)[nH]c3ccccc3c2=O)c1
inactive: SK-MEL-2 melanoma 101% | SN12C renal 105% | UO-31 renal 101% | TK-10 renal 105% | ACHN renal 104% | CAKI-1 renal 97.6% | A498 renal 114% | CCRF-CEM leukemia 94.8% | MOLT-4 leukemia 96.8%

CCCCCCCCCCCCCC(=S)NCCCC[C@H](NC(=O)OCc1ccccc1)C(=O)Nc1ccccc1
inactive: SK-MEL-2 melanoma 40.5% | SN12C renal 27.3% | UO-31 renal 28.6% | TK-10 renal 44.2% | ACHN renal 24.6% | CAKI-1 renal 34.5% | A498 renal 55.4% | CCRF-CEM leukemia 27.3% | MOLT-4 leukemia 21.6%

C#CC[C@@H]1C[C@]2(C)[C@H]3CC[C@@H]4[C@H]5C(C(=C)C)CC[C@]5(C(=O)NCCCN5CCN(CCCN)CC5)CC[C@@]4(C)[C@]3(C)CC[C@H]2C(C)(C)[C@H]1OC(C)=O (stereo partly specified)
inactive: A498 renal 98.6%
active: SK-MEL-2 melanoma -18.1% | SN12C renal -84.4% | UO-31 renal -95.3% | TK-10 renal -91.5% | ACHN renal -97.8% | CAKI-1 renal -96.1% | CCRF-CEM leukemia -29.6% | MOLT-4 leukemia -28.3%

CCCN(CCC)CC(O)COc1ccccc1C(=O)Nc1ccccc1 (stereo unspecified)
inactive: SK-MEL-2 melanoma 58% | SN12C renal 81.6% | UO-31 renal 78.1% | TK-10 renal 111% | ACHN renal 77.2% | CAKI-1 renal 57.5% | A498 renal 53.9% | CCRF-CEM leukemia 71.2% | MOLT-4 leukemia 78%

CCn1c(CN2CCN(Cc3ccccc3)CC2)nc2cc(NC(=O)c3cccs3)ccc21
active: SK-MEL-2 melanoma -50.1% | SN12C renal -87.6% | UO-31 renal -96.7% | TK-10 renal -94.1% | ACHN renal -79.2% | CAKI-1 renal -92.5% | A498 renal -91.6% | CCRF-CEM leukemia -39.2% | MOLT-4 leukemia -11.3%

CCCCN(CCCC)CCC(O)c1cc2ccc(C(F)(F)F)cc2c2cc(C(F)(F)F)ccc12 (stereo unspecified)
inactive: SK-MEL-2 melanoma 55% | SN12C renal 46.9% | UO-31 renal 19.6% | TK-10 renal 74.4% | ACHN renal 49.9% | CAKI-1 renal 38.6% | A498 renal 56.4% | CCRF-CEM leukemia 36.2% | MOLT-4 leukemia 28.7%

O=c1c2sc3ccccc3c2nnn1-c1ccc(F)c(Cl)c1
inactive: SK-MEL-2 melanoma 75.4% | SN12C renal 70.2% | UO-31 renal 18.1% | TK-10 renal 29% | CAKI-1 renal 35.6% | A498 renal 56.6% | CCRF-CEM leukemia 48.6% | MOLT-4 leukemia 34.3%
active: ACHN renal 4.64%
